The target in one assay is POU1 (OCT1 POU domain);BOB1 (OBF1, OCA-B) (human;human, UniProt P14859;Q16633 260-458;1-256, |). Put plainly: EMSA-SELEX-seq; with BOB1 (ternary complex band); 20 mM Tris-HCl pH 7.6, 140 mM NaCl, 10% glycerol, 0.5 mM EDTA, 0.05% Triton X-100, 0.1 mg/mL BSA, 0.1 mg/mL poly(dI-dC), 5 mM DTT, room temperature, 20 min; high values mean tight binding. The settings on record: protein: recombinant;recombinant; copies: 1;1; dsDNA, one strand shown. A digest of the protocol: (§1)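 Binding preference is reported as the percentage of sequenced 8-mers that match a motif pattern. Tagged POU-domain proteins were made in E. coli BL21, purified under denaturing conditions and renatured. A 30 ng portion was combined with 300 ng of a PCR-amplified double-stranded random 35-nt library, with or without 28 ng coactivator protein, in 20 μL Tris–HCl pH 7.6 binding buffer for 20 min at RT. Complex bands were excised from native 6% PAGE, eluted and PCR-amplified over four rounds before Illumina sequencing.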
Turning to ATCTAAAG, the binding signal is 0.0503 % of ANNNNAAN 8-mers.
Still for that read-out and setting: for AAATCAAC the value was 0.096 % of ANNNNAAN 8-mers; for AACTAAAC, 0.0289 % of ANNNNAAN 8-mers; for AAGATAAA, 0.0585 % of ANNNNAAN 8-mers.
On to AATGAAAT, for which the binding signal is 0.14 % of ANNNNAAN 8-mers.
As to ATCATAAC, the binding signal is 0.023 % of ANNNNAAN 8-mers.
The same measure, in the same setting: the result for ACGGCAAA reads 0.0445 % of ANNNNAAN 8-mers; that for AAGGGAAA, 0.255 % of ANNNNAAN 8-mers; that for ACCGGAAT, 0.0398 % of ANNNNAAN 8-mers.
As for ATCTCAAA, the binding signal was 0.0574 % of ANNNNAAN 8-mers.
On the same count and under the same terms, the result for ACTGGAAT reads 0.0558 % of ANNNNAAN 8-mers; that for AACAAAAG, 0.0741 % of ANNNNAAN 8-mers; that for AGGTTAAC, 0.0324 % of ANNNNAAN 8-mers.
The same measure, in the same setting: the result for AATAGAAA reads 0.0858 % of ANNNNAAN 8-mers; that for ATAACAAA, 0.1 % of ANNNNAAN 8-mers; that for ATCGGAAA, 0.0429 % of ANNNNAAN 8-mers.
AGTATAAG: the binding signal is 0.041 % of ANNNNAAN 8-mers.
The same measure, in the same setting: for AGGTTAAA the value was 0.0578 % of ANNNNAAN 8-mers; for ACGTCAAT, 0.0269 % of ANNNNAAN 8-mers.
On to ATATAAAC, for which the binding signal is 0.055 % of ANNNNAAN 8-mers.
Take AGGGTAAG: the binding signal was 0.0531 % of ANNNNAAN 8-mers.
For AACCAAAT, the binding signal is 0.257 % of ANNNNAAN 8-mers.
For the sequence ATTTTAAT, the binding signal was 0.258 % of ANNNNAAN 8-mers.
On the same count and under the same terms, the result for ATTACAAA reads 0.08 % of ANNNNAAN 8-mers; that for ATTCCAAG, 0.032 % of ANNNNAAN 8-mers.
Turning to AGCGTAAA, the binding signal is 0.0347 % of ANNNNAAN 8-mers.
On to AACGGAAA, for which the binding signal was 0.0741 % of ANNNNAAN 8-mers.
For AGTAGAAG, the binding signal was 0.0336 % of ANNNNAAN 8-mers.
ATTACAAG: the binding signal was 0.048 % of ANNNNAAN 8-mers.
With AATGTAAC, the binding signal is 0.046 % of ANNNNAAN 8-mers.
With ACTAGAAC, the binding signal is 0.0144 % of ANNNNAAN 8-mers.
As to ACAGGAAT, the binding signal was 0.0476 % of ANNNNAAN 8-mers.
Still for that read-out and setting: the result for AGCAAAAT reads 0.107 % of ANNNNAAN 8-mers.
Still for that read-out and setting: the result for ATTAGAAT reads 0.133 % of ANNNNAAN 8-mers; that for ATAGAAAA, 0.0695 % of ANNNNAAN 8-mers; that for AAGGAAAG, 0.0792 % of ANNNNAAN 8-mers.
In the case of AGTACAAT, the binding signal was 0.0386 % of ANNNNAAN 8-mers.
For AACTGAAA, the binding signal was 0.0382 % of ANNNNAAN 8-mers.
Turning to ACAGCAAT, the binding signal was 0.0281 % of ANNNNAAN 8-mers.
As to AATGAAAG, the binding signal is 0.0901 % of ANNNNAAN 8-mers.

In another assay the target is T1, POU2 (OCT2 POU domain);BOB1 (OBF1, OCA-B) (human;human, UniProt P09086;Q16633 175-386;1-256, |).
T1 sequence 1: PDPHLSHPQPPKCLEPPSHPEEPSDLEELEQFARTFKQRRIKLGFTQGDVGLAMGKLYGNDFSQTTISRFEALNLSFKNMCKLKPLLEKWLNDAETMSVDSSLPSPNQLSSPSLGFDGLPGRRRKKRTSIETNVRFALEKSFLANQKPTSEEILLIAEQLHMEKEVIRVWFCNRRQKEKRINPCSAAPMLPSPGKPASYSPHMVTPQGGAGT
T1 sequence 2: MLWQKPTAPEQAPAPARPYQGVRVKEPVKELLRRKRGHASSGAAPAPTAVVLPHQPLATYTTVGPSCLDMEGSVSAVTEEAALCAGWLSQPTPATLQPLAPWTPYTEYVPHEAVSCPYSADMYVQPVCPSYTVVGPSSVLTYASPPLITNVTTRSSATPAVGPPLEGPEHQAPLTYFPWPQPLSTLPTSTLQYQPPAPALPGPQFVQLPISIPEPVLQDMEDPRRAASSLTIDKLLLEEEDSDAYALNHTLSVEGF
Described as above. To be noted: protein: recombinant;recombinant; copies: 1;1; dsDNA, one strand shown. The essentials:
as §1
For ATCTAAAG, the binding signal is 0.0479 % of ANNNNAAN 8-mers.
On the same count and under the same terms, for AAATCAAC the value was 0.0916 % of ANNNNAAN 8-mers; for AACTAAAC, 0.0264 % of ANNNNAAN 8-mers; for AAGATAAA, 0.0405 % of ANNNNAAN 8-mers.
As for AATGAAAT, the binding signal is 0.121 % of ANNNNAAN 8-mers.
As to ATCATAAC, the binding signal is 0.0322 % of ANNNNAAN 8-mers.
Same read-out and setting: for ACGGCAAA the value was 0.0371 % of ANNNNAAN 8-mers.
Still for that read-out and setting: for AAGGGAAA the value was 0.136 % of ANNNNAAN 8-mers.
On the same count and under the same terms, for ACCGGAAT the value was 0.0454 % of ANNNNAAN 8-mers; for ATCTCAAA, 0.038 % of ANNNNAAN 8-mers; for ACTGGAAT, 0.0817 % of ANNNNAAN 8-mers.
As to AACAAAAG, the binding signal is 0.0454 % of ANNNNAAN 8-mers.
On the same count and under the same terms, the result for AGGTTAAC reads 0.0338 % of ANNNNAAN 8-mers.
The same measure, in the same setting: for AATAGAAA the value was 0.071 % of ANNNNAAN 8-mers; for ATAACAAA, 0.0883 % of ANNNNAAN 8-mers.
Same read-out and setting: for ATCGGAAA the value was 0.0528 % of ANNNNAAN 8-mers; for AGTATAAG, 0.0454 % of ANNNNAAN 8-mers; for AGGTTAAA, 0.052 % of ANNNNAAN 8-mers.
For the sequence ACGTCAAT, the binding signal is 0.0322 % of ANNNNAAN 8-mers.
Turning to ATATAAAC, the binding signal is 0.0652 % of ANNNNAAN 8-mers.
Turning to AGGGTAAG, the binding signal was 0.0776 % of ANNNNAAN 8-mers.
The same measure, in the same setting: for AACCAAAT the value was 0.18 % of ANNNNAAN 8-mers; for ATTTTAAT, 0.221 % of ANNNNAAN 8-mers; for ATTACAAA, 0.0685 % of ANNNNAAN 8-mers.
Same read-out and setting: for ATTCCAAG the value was 0.0446 % of ANNNNAAN 8-mers; for AGCGTAAA, 0.0396 % of ANNNNAAN 8-mers.
On to AACGGAAA, for which the binding signal is 0.0561 % of ANNNNAAN 8-mers.
Still for that read-out and setting: for AGTAGAAG the value was 0.0297 % of ANNNNAAN 8-mers.
Regarding ATTACAAG, the binding signal is 0.0413 % of ANNNNAAN 8-mers.
For the sequence AATGTAAC, the binding signal is 0.0545 % of ANNNNAAN 8-mers.
Take ACTAGAAC: the binding signal is 0.0149 % of ANNNNAAN 8-mers.
Still for that read-out and setting: for ACAGGAAT the value was 0.0702 % of ANNNNAAN 8-mers; for AGCAAAAT, 0.0759 % of ANNNNAAN 8-mers.
Same read-out and setting: for ATTAGAAT the value was 0.18 % of ANNNNAAN 8-mers.
Same read-out and setting: the result for ATAGAAAA reads 0.0619 % of ANNNNAAN 8-mers; that for AAGGAAAG, 0.0644 % of ANNNNAAN 8-mers; that for AGTACAAT, 0.0462 % of ANNNNAAN 8-mers.
For AACTGAAA, the binding signal was 0.038 % of ANNNNAAN 8-mers.
The same measure, in the same setting: the result for ACAGCAAT reads 0.0215 % of ANNNNAAN 8-mers; that for AATGAAAG, 0.0718 % of ANNNNAAN 8-mers.

The record behind these values is paper PMC10812921, “Transcriptional Coactivator BOB1 (OBF1, OCA-B) Modulates the Specificity of DNA Recognition by the POU-Domain Factors OCT1 and OCT2 in a Monomeric Configuration”.
